DAX1 inh-1 = DAX1 (NR0B1) inhibitors on StAR promoter, primary screen, cell-based, luminescence, SF-1 (NR5A1), full-length DAX-1; 370,000 tested, 1.1% active; inhibition, % at 6.8 µM; HEK293T StAR-luciferase reporter, SF-1/DAX-1 repression relief;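 active means inhibition above the mean over all tested compounds plus 3 SD, cut at about 3.6% in these data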;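 further: 0% = DAX-1 cells with DMSO and 100% = cells lacking DAX-1 with DMSO; higher inhibition means more luminescence from relief of DAX-1 repression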
DAX1 inh-2 = DAX1 (NR0B1) inhibitors, primary screen, cell-based, HEK293, Gal4-DAX1, luciferase luminescence | HEK293 Gal4-DAX1 luciferase reporter | AID 504766, 2011 | inhibition, % at 6.75 µM | 340,000 tested, 0.99% active | Nuclear receptor subfamily 0 group B member 1 (Homo sapiens), P51843;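 active means inhibition above the mean over all tested compounds plus 3 SD, cut at about 4.2% in these data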;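 further: 0% = DAX1-transfected cells with DMSO and 100% = empty-vector control cells with DMSO; inhibition shows as a rise in luminescence from relieved DAX1 repression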
hgDAF-12 ag = H. glycines DAF-12 receptor agonists, primary screen, cell-based, luminescence, HEK293, GAL4 fusion, UAS-luciferase | Nuclear hormone receptor DAF-12 (Heterodera glycines), GAL4 fusion | HEK293 GAL4-hgDAF12 UAS-luciferase reporter, agonist luminescence; normalized to butyrate control | 370,000 tested, 1.8% active | activation, % at 6.8 µM;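 active means activation above a cutoff set at the mean of all screened compounds plus 3 SD, cut at about 10% in these data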;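 further: 0% = DMSO wells and 100% = sodium butyrate wells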
hcDAF-12 act = H. contortus DAF-12 nuclear receptor activators, primary screen, cell-based, luminescence, HEK293, lit1-tk-luc reporter; HEK293 hcDAF-12 lit1-tk-luc reporter; 0% DMSO, 100% Δ7-dafachronic acid; activation, % at 6.8 µM; 370,000 tested, 1.4% active; AID 652067, 2013;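 active means activation above the mean of all tested compounds plus 3 SD, cut at about 5.5% in these data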;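 further: 100% = response to 3 µM Δ7-dafachronic acid high control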
ssDAF-12 act = S. stercoralis DAF-12 nuclear receptor activators, primary screen, cell-based, luminescence, HEK293, GRIP1 co-expression, lit1-tk-luc; Nuclear hormone receptor DAF-12 (Strongyloides stercoralis); 370,000 tested, 1% active; HEK293 ssDAF-12/GRIP1 lit1-tk-luc reporter; % of 3 µM dafachronic acid response; AID 652126, 2013; activation, % at 6.8 µM;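 active means activation above the mean over all tested compounds plus 3 SD, cut at about 0.9% in these data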;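 further: 0% = DMSO-only wells and 100% = 3 µM delta7-dafachronic acid wells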
DAX1 conf = DAX1 (NR0B1) inhibitors relieving SF-1 repression, confirmation, cell-based, luminescence, HEK293T, full-length DAX-1, SF-1 activated StAR promoter; shares compounds with DAX1 inh-1; HEK293T StAR-promoter luciferase reporter, SF-1/DAX-1 repression; inhibition, % at 6.8 µM; 2,400 tested, 87% active;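 active means inhibition above the average of every tested compound plus 3 SD, cut at about 3.8% in these data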;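 further: 0% = DAX-1 cells with DMSO and 100% = no DAX-1 control cells with DMSO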
SF1 AF2mut Luc = StAR reporter signal changes without DAX1, counter-screen for DAX1 inhibitor project, cell-based, luminescence, AF-2 mutant SF-1, transactivation; shares compounds with DAX1 inh-1; HEK293 StAR-luciferase, SF-1 AF2 mutant; inhibition, % at 6.8 µM; 2,400 tested, 78% active;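 active means inhibition above the mean of all tested compounds plus 3 SD, cut at about 3% in these data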;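 further: 0% = DAX-1 transfected cells with DMSO and 100% = cells without DAX-1 with DMSO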
LXRb hcDAF ctr = LXR agonists, Gal4 luciferase reporter, confirmation, counter-screen for hcDAF-12 agonist project, cell-based, luminescence, HEK293, H. contortus campaign; HEK293 Gal4-LXR tk-luc reporter, 24 h; normalized: DMSO 0%, positive control 100%; shares compounds with hcDAF-12 act; activation, % at 6.8 µM; 3,400 tested, under 10 active;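 active means mean percent activation of the reporter above a cutoff set as the average over tested compounds plus their standard deviation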
Target sequence (P55055 whole entry, looked up, the tested form may be a part): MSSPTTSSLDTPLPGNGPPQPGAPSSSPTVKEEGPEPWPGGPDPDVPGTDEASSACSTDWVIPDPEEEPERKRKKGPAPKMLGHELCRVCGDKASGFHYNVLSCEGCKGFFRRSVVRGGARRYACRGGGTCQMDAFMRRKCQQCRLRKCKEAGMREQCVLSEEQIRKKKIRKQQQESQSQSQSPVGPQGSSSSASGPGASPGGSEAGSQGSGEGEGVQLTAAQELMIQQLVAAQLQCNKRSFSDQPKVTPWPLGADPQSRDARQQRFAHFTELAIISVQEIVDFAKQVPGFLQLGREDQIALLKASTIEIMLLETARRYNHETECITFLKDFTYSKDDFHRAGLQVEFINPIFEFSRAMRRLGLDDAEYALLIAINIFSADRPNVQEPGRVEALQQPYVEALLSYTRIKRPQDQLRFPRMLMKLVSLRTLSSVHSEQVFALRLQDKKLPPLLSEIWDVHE
hcDAF12 conf = H. contortus DAF-12 receptor agonists, confirmation, cell-based, luminescence, HEK293, lit1-tk-luc, triplicate; shares compounds with hcDAF-12 act; HEK293 hcDAF-12 lit1-tk-luc reporter; % of Δ7-dafachronic acid response; activation, % at 6.8 µM; 3,400 tested, 61% active;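 active means mean activation across triplicate tests above the threshold derived from the earlier primary screen, cut at about 5.5% in these data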;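 further: 0% = DMSO only wells and 100% = 3 µM Δ7-dafachronic acid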
hgDAF12 conf = H. glycines DAF-12 receptor agonists, confirmation, cell-based, luminescence, HEK293, GAL4-LBD fusion; shares compounds with hgDAF-12 ag; HEK293 GAL4-hgDAF12 luciferase reporter, agonist mode; percent of butyrate response; activation, % at 6.8 µM; 3,300 tested, 80% active; AID 743050, 2013;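 active means mean activation over triplicate wells above the hit cutoff derived from the earlier primary screen, cut at about 11% in these data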;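 further: 0% = DMSO low control and 100% = 2 mM sodium butyrate high control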
LXRb DAF12 ctr = LXR agonists, Gal4 luciferase reporter, confirmation, counter-screen for hgDAF-12 agonist project, cell-based, luminescence, HEK293, H. glycines campaign | shares compounds with hgDAF-12 ag | 24 h | activation, % at 6.8 µM | 3,300 tested, under 10 active | AID 743051, 2013;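 active means mean activation of the triplicate above a set limit carried over from the primary screen, none filed active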
Numbers without * were called inactive; x = no result given. Most compounds without a hit are left out; they make up all but 4.1% or so of the library.

SMILES | DAX1 inh-1 | DAX1 inh-2 | hgDAF-12 ag | hcDAF-12 act | ssDAF-12 act | DAX1 conf | SF1 AF2mut Luc | LXRb hcDAF ctr | hcDAF12 conf | hgDAF12 conf | LXRb DAF12 ctr
C=C1c2ccccc2NC(=O)N1c1ccc(OC)cc1 | 3 | 1 | 10 | 0 | -1 | x | x | x | x | x | x
O=C(N=Nc1c(O)[nH]c2ccccc12)Nc1ccccc1 | 5.5* | 5.6* | 17* | 2 | 1.2* | 16* | 7.1* | x | x | 13* | 1
Cc1cccc(-c2noc(-c3csc([C@@H]4C[C@H](O)[C@@H](CO)O4)n3)n2)c1 | 9.8* | x | 18* | 5 | 1 | 16* | 9.5* | x | x | 20* | 1
COc1cc(OC)c2c(=O)cc(-c3ccccc3)oc2c1 | 4.7* | 4 | 16* | 3 | -1 | 4.7* | 1 | x | x | 9 | 0
Cc1ccc(N/N=C(\C#N)C(=N)N2CCCCCC2)cc1 | 10* | 2 | 19* | 12* | 2.0* | 16* | 6.8* | 2 | 9.7* | 23* | 1
CC1CCN(S(=O)(=O)c2ccc(C(=O)Nc3ncccc3O)cc2)CC1 | 6.3* | 3 | 16* | 0 | 0 | 8.4* | 4.3* | x | x | 15* | 0
CN1CCN(c2ccc(-c3cccc(NC(=O)COc4ccc(Cl)cc4)c3)nn2)CC1 | 7.9* | 1 | 14* | 3 | 1 | 4.5* | 2 | x | x | 10 | 1
C[C@H]1[C@@H](OC(=O)Nc2ccc(C(F)(F)F)cc2)CC[C@@]23CCCN2C(=O)CCC[C@@H]13 | x | x | 1 | -2 | -1 | x | x | x | x | x | x
CCCC(=O)N1CCCC(c2cc(C(=O)Nc3ccc4c(c3)OCO4)no2)C1 (stereo not drawn) | 4.7* | x | 18* | 3 | -1 | 4.4* | 2 | x | x | 13* | 1
CCOC(=O)C1=C(C)NC2=C(C(=O)CC(c3cccs3)C2)C1c1cccs1 (stereo not drawn) | -2 | 0 | -3 | -1 | -1 | x | x | x | x | x | x
CCCCNC(=O)N1CCC(c2nc3ccc(Cl)cc3[nH]2)CC1 | -1 | x | 0 | -1 | -1 | x | x | x | x | x | x
O=C(Nc1cccc(F)c1)c1ccc(-n2cncn2)c2ccoc12 | 9.0* | x | 17* | 9.4* | 0 | 16* | 5.4* | 2 | 9.5* | 17* | 1
C/C(=N\Nc1nccnc1Cl)c1ccc(Cl)c(Cl)c1 | 4.5* | 2 | 17* | 6.3* | 1 | 3 | 3 | x | x | 3 | 0
Cc1ccc(NC(=O)OCCN(C)C(=O)Nc2ccc(C)cc2C)c(C)c1 | -1 | x | -3 | -1 | -1 | x | x | x | x | x | x
COc1ccc(N2CCN(S(=O)(=O)c3cc(C)ccc3OC)CC2)cc1 | 0 | 0 | 1 | -2 | -1 | x | x | x | x | x | x
CCCCN(C(=O)CSCC(=O)Nc1ccc(OC)cc1)c1c(N)n(Cc2ccccc2)c(=O)[nH]c1=O | 2 | 2 | -1 | 0 | -1 | x | x | x | x | x | x
O=C(CSc1ccc(F)cc1)Nc1ccccc1Br | 1 | 1 | 4 | -2 | -2 | x | x | x | x | x | x
Cc1ccc(C2=NN3C(C2)c2ccccc2OC32C(=O)Nc3ccccc32)cc1 (stereo not drawn) | 5.3* | 2 | 25* | 19* | 2.2* | 9.9* | 9.4* | 1 | 8.3* | 20* | 1

Bioassay records (PubChem)
